PubChem BioAssay AID1159580 (chemical genetic matrix, 2015)
The whole screen tested about 5,500 compounds, of which about 2,000 (36%) were called active. Roughly 18% stayed inconclusive and do not appear here. Rule as the data show it: active = normalized growth mostly below about 0.91 (no sharp cut-off); inconclusive = no clear call, values can overlap the other calls; inactive = mostly above about 0.92. Some of the results follow.

Experiment: chemical genetic growth profiling, strain panel (AID 1159580);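 also: tested at 20 µM; growth read once vehicle control cultures reached saturation at 30 °C; 1 = growth at the plate median or of vehicle wells; lower values mean less growth of the strain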
Conditions: growth OD

Measured: normalized growth

CC(C)(Oc1ccc(CCNC(=O)c2ccc(Cl)cc2)cc1)C(=O)O
inactive: S. cerevisiae deletion strains, locus YJR075W, strain HOC1, hits give low values 1.02 | S. cerevisiae deletion strains, locus YKL009W, strain mrt4, hits give low values 1.02 | S. cerevisiae deletion strains, locus YKL068W, hits give low values 1.01 | S. cerevisiae deletion strains, locus YKL085W, strain MDH1 (second series), hits give low values 1.03 | S. cerevisiae deletion strains, locus YKL085W, strain MDH1, hits give low values 1.03 | S. cerevisiae deletion strains, locus YKL160W, strain elf1, hits give low values 0.961 | S. cerevisiae deletion strains, locus YKL190W, strain CNB1, hits give low values 1.01 | S. cerevisiae deletion strains, locus YKR001C, strain vps1, hits give low values 1.02 | S. cerevisiae deletion strains, locus YKR026C, strain gcn3, hits give low values 0.991 | S. cerevisiae deletion strains, locus YKR091W, strain srl3, hits give low values 0.996 | S. cerevisiae deletion strains, locus YLL001W, strain dnm1, hits give low values 0.975 | S. cerevisiae deletion strains, locus YLL026W, hits give low values 0.995 | S. cerevisiae deletion strains, locus YLL041C, strain sdh2, hits give low values 0.98 | S. cerevisiae deletion strains, locus YLR027C, strain aat2, hits give low values 0.977 | S. cerevisiae deletion strains, locus YLR039C, strain RIC1, hits give low values 1.03 | S. cerevisiae deletion strains, locus YLR058C, strain SHM2, hits give low values 1.01 | S. cerevisiae deletion strains, locus YLR102C, strain apc9, hits give low values 1.01 | S. cerevisiae deletion strains, locus YLR113W, strain HOG1, hits give low values 0.943 | S. cerevisiae deletion strains, locus YLR221C, strain rsa3, hits give low values 0.997 | S. cerevisiae deletion strains, locus YLR258W, strain gsy2, hits give low values 0.972 | S. cerevisiae deletion strains, locus YLR262C, strain YPT6 (second series), hits give low values 1.01 | S. cerevisiae deletion strains, locus YLR262C, strain YPT6, hits give low values 1.02 | S. cerevisiae deletion strains, locus YLR268W, strain sec22, hits give low values 1.01 | S. cerevisiae deletion strains, locus YLR320W, strain mms22, hits give low values 0.978 | S. cerevisiae deletion strains, locus YLR330W, strain CHS5, hits give low values 1.01 | S. cerevisiae deletion strains, locus YLR342W, strain FKS1 (second series), hits give low values 1.05 | S. cerevisiae deletion strains, locus YLR342W, strain FKS1, hits give low values 0.978 | S. cerevisiae deletion strains, locus YLR357W, strain rsc2, hits give low values 0.951 | S. cerevisiae deletion strains, locus YLR370C, strain arc18, hits give low values 0.983 | S. cerevisiae deletion strains, locus YLR371W, strain rom2, hits give low values 1.02 | S. cerevisiae deletion strains, locus YLR384C, strain iki3, hits give low values 0.972 | S. cerevisiae deletion strains, locus YLR418C, strain cdc73, hits give low values 1.06 | S. cerevisiae deletion strains, locus YML016C, strain PPZ1, hits give low values 1.02 | S. cerevisiae deletion strains, locus YML032C, strain rad52, hits give low values 1.01 | S. cerevisiae deletion strains, locus YML120C, strain ndi1, hits give low values 1.03 | S. cerevisiae deletion strains, locus YML124C, strain tub3, hits give low values 1.01 | S. cerevisiae deletion strains, locus YMR058W, strain fet3, hits give low values 0.995 | S. cerevisiae deletion strains, locus YMR078C, strain ctf18, hits give low values 1.01 | S. cerevisiae deletion strains, locus YMR125W, strain sto1, hits give low values 0.986 | S. cerevisiae deletion strains, locus YMR129W, hits give low values 0.982 | S. cerevisiae deletion strains, locus YMR205C, strain PFK2, hits give low values 0.977 | S. cerevisiae deletion strains, locus YMR223W, strain ubp8, hits give low values 1.01 | S. cerevisiae deletion strains, locus YMR231W, strain pep5, hits give low values 0.994 | S. cerevisiae deletion strains, locus YMR307W, strain GAS1, hits give low values 1.04 | S. cerevisiae deletion strains, locus YNL067W, strain RPL9B, hits give low values 1.01 | S. cerevisiae deletion strains, locus YNL071W, strain lat1, hits give low values 0.994 | S. cerevisiae deletion strains, locus YNL128W, strain TEP1, hits give low values 1.04 | S. cerevisiae deletion strains, locus YNL153C, strain GIM3, hits give low values 1.02 | S. cerevisiae deletion strains, locus YNL183C, strain NPR1, hits give low values 0.937 | S. cerevisiae deletion strains, locus YNL209W, strain ssb2, hits give low values 0.98 | S. cerevisiae deletion strains, locus YNL233W, strain BNI4, hits give low values 1.01 | S. cerevisiae deletion strains, locus YNL248C, strain rpa49, hits give low values 0.986 | S. cerevisiae deletion strains, locus YNL250W, strain rad50, hits give low values 1.02 | S. cerevisiae deletion strains, locus YNL271C, strain bni1, hits give low values 1.02 | S. cerevisiae deletion strains, locus YNL298W, strain CLA4, hits give low values 1.02 | S. cerevisiae deletion strains, locus YNL307C, strain MCK1, hits give low values 1.03 | S. cerevisiae deletion strains, locus YNL322C, strain KRE1 (second series), hits give low values 0.978 | S. cerevisiae deletion strains, locus YNL322C, strain KRE1, hits give low values 1.01 | S. cerevisiae deletion strains, locus YNR049C, strain mso1, hits give low values 0.971 | S. cerevisiae deletion strains, locus YNR052C, strain pop2, hits give low values 1.01 | S. cerevisiae deletion strains, locus YOL006C, strain TOP1, hits give low values 1.04 | S. cerevisiae deletion strains, locus YOL012C, strain htz1 0.932 | S. cerevisiae deletion strains, locus YOL147C, strain pex11, hits give low values 1.01 | S. cerevisiae deletion strains, locus YOR001W, strain rrp6, hits give low values 1.01 | S. cerevisiae deletion strains, locus YOR061W, strain CKA2, hits give low values 1.02 | S. cerevisiae deletion strains, locus YOR069W, strain VPS5, hits give low values 1.01 | S. cerevisiae deletion strains, locus YOR070C, strain gyp1, hits give low values 0.993 | S. cerevisiae deletion strains, locus YOR080W, strain dia2, hits give low values 0.983 | S. cerevisiae deletion strains, locus YOR083W, strain WHI5, hits give low values 0.922 | S. cerevisiae deletion strains, locus YOR106W, strain vam3, hits give low values 0.982 | S. cerevisiae deletion strains, locus YOR136W, strain idh2, hits give low values 1.02 | S. cerevisiae deletion strains, locus YOR144C, strain elg1, hits give low values 1.02 | S. cerevisiae deletion strains, locus YOR184W, strain ser1, hits give low values 1.06 | S. cerevisiae deletion strains, locus YOR231W, strain MKK1, hits give low values 0.988 | S. cerevisiae deletion strains, locus YOR265W, strain rbl2, hits give low values 0.983 | S. cerevisiae deletion strains, locus YOR270C, strain vph1, hits give low values 1.03 | S. cerevisiae deletion strains, locus YOR290C, strain snf2, hits give low values 0.977 | S. cerevisiae deletion strains, locus YOR316C, strain cot1, hits give low values 1.03 | S. cerevisiae deletion strains, locus YPL051W, strain arl3, hits give low values 0.984 | S. cerevisiae deletion strains, locus YPL055C, strain LGE1, hits give low values 1 | S. cerevisiae deletion strains, locus YPL078C, strain atp4, hits give low values 0.971 | S. cerevisiae deletion strains, locus YPL106C, strain sse1, hits give low values 0.934 | S. cerevisiae deletion strains, locus YPL240C, strain hsp82, hits give low values 0.989 | S. cerevisiae deletion strains, locus YPL256C, strain CLN2, hits give low values 1 | S. cerevisiae deletion strains, locus YPR119W, strain clb2, hits give low values 1.01 | S. cerevisiae deletion strains, locus YPR141C, strain kar3, hits give low values 1.01 | S. cerevisiae deletion strains, locus YPR163C, strain tif3, hits give low values 1.02 | S. cerevisiae deletion strains, locus YPR167C, strain met16, hits give low values 1.03 | S. cerevisiae deletion strains, strain wtn01, hits give low values 1.02 | S. cerevisiae strains, strain wild type, hits give low values 1.02
